About 83,000 compounds went through this panel and 20% of them were active in at least one assay; those are over-represented in the sample as a whole.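 Note: values are percent growth. 100 is the growth of untreated cells, values between 100 and 0 indicate rising inhibition; between -100 and 0 indicates cell death.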 A number with no mark means an inactive call. Calls of active or inactive are those of the source. How the source made its calls: active means growth percent below 10; inactive means the rest.

One test concerns HCT-15 colon. Nature of the test: NCI-60 one-dose screen, 48 h (100 = growth as untreated, 0 = no growth, -100 = all killed). The note with it: 10 µM unless noted.
Consider `N/C(=N\c1nc2ccc([N+](=O)[O-])cc2s1)C(Cl)(Cl)Cl`, for which the growth is 70.8%. Consider `CS(=O)c1nccc(-c2c(-c3ccc(F)c(OCCc4ccc(F)cc4)c3)nc3sccn23)n1` (stereo not given), for which the growth is 11.7%.

`CN(c1ccc(F)cc1)S(=O)(=O)c1ccc(-c2cnc(C3CC3)o2)cc1`: the growth is 17.9%. For `Cc1cn(-c2cc(NC(=O)c3cncc(C#Cc4cnc5ccc(OCCCS(C)(=O)=O)nn45)c3)cc(C(F)(F)F)c2)cn1`, the growth is 37.8%.

In another test the test system is HT29 colon. The test is described as above. The note with it: 10 µM unless noted.
As for `Cc1ccc(NC(=O)N[C@@H](Cc2cc(F)cc(F)c2)C(=O)NC2C(=O)N3CCC[C@H]3C(=O)N3CCCC[C@H]3C(=O)N[C@@H](C)C(=O)N3C[C@H](C)C[C@H]3C(=O)O[C@H]2C)c(F)c1` (stereo not given in full), the growth is 26.5%.

For the molecule `COc1ccc(/C=C/C(=O)c2nnn(-c3ccc(C(=O)O)cc3)c2C)cc1OC`, the growth was 102%. For `O=C(Nc1cc(F)cc2cccnc12)c1cnc(N2CCOCC2)cn1`, the growth is 30.1%.

Consider `Oc1ccccc1-c1nnc(SCc2ccc(O)c3ncccc23)o1`, for which the growth was 102%. In the case of `COc1cc(/C=C2\SC(=O)NC2=O)ccc1OCC(=O)Nc1ccc(C(=O)/C=C/c2cc3ccccc3nc2Cl)cc1`, the growth was 69.9%. Consider `Nc1nc(-c2cccc([N+](=O)[O-])c2)c(N=Nc2ccccc2Cl)s1`, for which the growth is 87.1%.

As to `Oc1ccc(-c2nnc(SCc3ccc(O)c4ncccc34)o2)cc1`, the growth was 24%.

As for `C[C@H]1[C@H](C)CC[C@]2(COC(=O)c3cccnc3)CC[C@]3(C)C(=CC[C@@H]4[C@@]5(C)CCCNC(C)(C)[C@@H]5CC[C@]43C)[C@H]12`, the growth was 45.5%. On the same count and under the same terms, next, `O=c1[nH]c2cc(Cl)ccc2n1C1CCN(c2ccc3nnc(Cl)n3n2)CC1`: 93.2%. `COc1ccc(N2CCN(C(=O)CSc3ccc(-c4nc5cc(C)c(C)cc5[nH]4)cn3)CC2)cc1`: the growth is 85.7%. Turning to `Cc1cc(F)cc(NS(=O)(=O)c2ccc(-c3cnc(C4CC4)o3)cc2)c1`, the growth is 8.59% (active). On the same count and under the same terms, next, `Oc1ccc(CSc2nnc(-c3ccncc3)o2)c2cccnc12`: 20.7%.

Consider `O=C(COc1ccc(/C=C2\SC(=O)NC2=O)cc1)Nc1ccc(C(=O)/C=C/c2cc3ccccc3nc2Cl)cc1`, for which the growth was 4.19% (active).

`O=C(Nc1cccc(Cl)c1)Nc1nc2ccc([N+](=O)[O-])cc2s1`: the growth was 4.55% (active).

With `Cn1cc(-c2nn3cc(-c4cccnc4)nc3s2)c2cc(F)ccc21`, the growth was 67.1%. For the molecule `COc1ccc(CCN2C(=O)/C(=C/c3nc(CO)cs3)SC2=S)cc1`, the growth was 103%. On the same count and under the same terms, next, `C/C(=N\NC(=S)Nc1ccc(Br)cc1)c1cc2ccccc2oc1=O`: 90.3%. `O=C1[C@H]2Cc3c([nH]c4ccccc34)[C@@H](c3ccc(Cl)cc3)N2C(=O)CN1C1CCN(Cc2c(Cl)cccc2Cl)CC1`: the growth was 81.8%. Still for that read-out and setting: next, `O=C1[C@H]2Cc3c([nH]c4ccccc34)[C@@H](c3c(Cl)cccc3Cl)N2C(=O)CN1C1CCN(Cc2ccccc2)CC1`: 9.36% (active); `Oc1ccccc1-c1nnc(SCc2ccc(O)c3ncccc23)n1-c1ccccc1`: 14.6%. The same measure, in the same setting: next, `CC1=C2C(=C[C@@](C)(COS(N)(=O)=O)[C@@H]2O)C(=O)[C@](C)(O)C12CC2`: 56.8%. Turning to `CC1(COc2ccc3ncc(C#Cc4cncc(C(=O)Nc5cc(C(C)(C)C)on5)c4)n3n2)COC1`, the growth was 101%.

As for `NC(=S)N/N=C(/C=C/c1cn(-c2ccccc2)nc1-c1ccc(Cl)cc1)c1cc2ccccc2oc1=O`, the growth is 36.1%. For `O=C(/C=C1\C=CN(CCCCO)c2ccccc21)n1ccc2ccccc21`, the growth was 109%. With `Cc1cc(NS(=O)(=O)c2ccc(-c3cnc(C4CC4)o3)cc2)ccc1I`, the growth was 14.2%. As for `Oc1ccc(CSc2nnc(-c3ccccc3)o2)c2cccnc12`, the growth is 88.8%. With `CS(=O)(=O)c1ccc2c(c1)c1c(n2S(=O)(=O)c2ccc(Cl)cc2)CCCC1`, the growth was 5.37% (active). Turning to `CN(C)C(=O)c1ccccc1-n1cnc2ccccc2c1=O`, the growth was 103%. `C=C(C)C(=O)O[C@H]1C[C@@]2(C)OC(=CC2=O)[C@H](C)[C@H](O)[C@H]2OC(=O)C(=C)[C@@H]21`: the growth was 95.6%. As for `O=C(Nc1cc(Cl)cc(Cl)c1)Nc1nc2ccc([N+](=O)[O-])cc2s1`, the growth is 5.08% (active). Regarding `C#C[C@]1(O)CC[C@H]2[C@@H]3CC=C4c5sc(Nc6ccc(OC)nc6)nc5CC[C@]4(C)[C@H]3CC[C@@]21C`, the growth is -4.57% (active).

The record behind these values is PubChem BioAssay (NCI).
